Screens as filed in PubChem.
A selection: hits, their analogues and other compounds. The true share with any hit is near 6.2%.
GRIN3A LBD mod = modulators (binders) of human NR3A ligand-binding domain; 340,000 compounds, 2.5% hits; NR3A LBD differential scanning fluorimetry, Tm shift; 0% = protein alone, 100% = glycine-bound protein; Tm shift relative to glycine control, % at 25 µM;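 active = melting temperature shift of at least 10% of the positive control shift, at one fixed dose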
AHR activator = human AHR activation | P35869 | 320,000 compounds, 2.5% hits | AHR-responsive luciferase reporter cells, luminescence | activation, % at 5 µM; in the data active = activation above about 47%
Target sequence (P35869 whole entry, looked up): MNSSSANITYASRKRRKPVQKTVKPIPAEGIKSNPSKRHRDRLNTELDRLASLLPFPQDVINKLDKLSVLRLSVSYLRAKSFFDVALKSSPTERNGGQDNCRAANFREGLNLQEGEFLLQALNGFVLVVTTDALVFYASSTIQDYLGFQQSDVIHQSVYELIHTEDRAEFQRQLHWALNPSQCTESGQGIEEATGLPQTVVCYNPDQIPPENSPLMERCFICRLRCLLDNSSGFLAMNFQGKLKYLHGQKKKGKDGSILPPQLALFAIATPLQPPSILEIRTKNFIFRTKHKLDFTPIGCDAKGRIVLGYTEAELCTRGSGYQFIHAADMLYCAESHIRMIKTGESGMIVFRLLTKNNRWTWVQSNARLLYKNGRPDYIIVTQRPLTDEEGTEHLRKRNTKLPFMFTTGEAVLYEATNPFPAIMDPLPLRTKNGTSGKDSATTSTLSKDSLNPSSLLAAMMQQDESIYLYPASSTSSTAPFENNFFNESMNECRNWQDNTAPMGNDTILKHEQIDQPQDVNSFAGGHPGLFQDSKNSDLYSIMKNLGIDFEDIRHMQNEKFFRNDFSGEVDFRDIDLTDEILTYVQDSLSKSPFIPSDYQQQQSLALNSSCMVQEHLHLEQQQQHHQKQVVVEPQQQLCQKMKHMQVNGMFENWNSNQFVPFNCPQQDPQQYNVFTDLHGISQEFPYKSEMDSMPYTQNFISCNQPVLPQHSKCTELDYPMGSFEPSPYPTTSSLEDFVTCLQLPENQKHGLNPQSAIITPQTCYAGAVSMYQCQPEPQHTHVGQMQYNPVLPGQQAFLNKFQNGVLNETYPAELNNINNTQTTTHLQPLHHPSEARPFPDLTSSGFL
Mot1-301 SUMO = SUMOylation pathway inhibition by Mot1-301 growth rescue | S. cerevisiae Mot1-301 growth rescue, ATP luminescence, 38.5C; percent above DMSO median, 100 means doubled | growth rescue, % at 18.8 µM | 320,000 compounds, 1% hits;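 active = every valid replicate shows activation above 250% relative to neutral control wells; inactive = the rest, any valid replicate at or below 250%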
NTR1 agonist = NTR1 (human) agonism; activation, % at 20 µM; P30989; 330,000 compounds, 0.17% hits; NTR1-U2OS beta-arrestin-GFP spot imaging, agonist mode;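 active = activation at or above 40% of the spot to cytoplasm intensity ratio, with at least 20 cells analyzed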
AI-2 QS modul = modulators of Vibrio harveyi AI-2 quorum sensing system. Vibrio harveyi JMH597 AI-2 luminescence/OD600 ratio, 9 h; stronger effect = lower value; strain lacks LuxN and CqsS sensors; 0 = neutral-control median. activity change, % at 7.5 µM. 300,000 compounds, 0.4% hits; in the data active = activity change below about -75%, passing the limit was not always enough;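 also: luminescence divided by OD600 gain over 9 h not by final OD600 alone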
Cardio protect = myocardial damage modulation in H9c2 cells; H9c2 cardiomyocytes, H2O2 injury protection, ATPLite, 2 h; protection from H2O2 cell death, % at 20 µM; 360,000 compounds, 0.63% hits; AID 588492;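 active = compounds giving at least 50% protection of heart cells from peroxide-induced death in the single-dose screen, raw or plate-pattern-corrected value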
Each line names hits and unclear results; the compound was inactive in the other large screens.

CC(C)NS(=O)(=O)c1ccc(NC(=O)C(C)OC(=O)CCC2CCCC2)cc1 (stereo not given)	none (no result: AI-2 QS modul)
Cc1cc(C)nc(NC2=NCC(=O)N2c2cccc(Cl)c2)n1	AHR activator 65
CCOc1ccc(-c2c(C(=O)N/N=C/c3c[nH]c4ccccc34)nnn2-c2nonc2N)cc1	GRIN3A LBD mod 32, Cardio protect 54
O=C(NC(=S)NCCC1=CCCCC1)c1ccccc1Br	AHR activator 50
COc1cccc(-c2csc(N3CCN(C(=O)Nc4ccc(Cl)cc4)CC3)n2)c1	GRIN3A LBD mod 15
CCOCCCN(C(=O)c1snc(C(N)=O)c1N)C(C(=O)NC1CCCC1)c1ccc(OC)cc1 (stereo not given)	none
Cc1ccc2c(c1)/C(=C/c1ccccc1F)C(=O)N2	AHR activator 68
Cc1cc2c(cc1S(=O)(=O)Nc1ccc(OC(F)(F)F)cc1)OCC(=O)N2	none (no result: Mot1-301 SUMO)
N#C/C(=C\c1ccc([N+](=O)[O-])o1)C(=O)Nc1ccc(F)cc1	Mot1-301 SUMO 323.2
COc1ccc(S(=O)(=O)NCc2cccnc2)cc1NC(=O)c1ccc(Cl)cc1	AI-2 QS modul inconclusive
CCOc1ccc(CCN2C(=S)N([C@@H](Cc3ccc(O)cc3)CN3CCCC3CN3C(=S)NC[C@@H]3Cc3ccc(O)cc3)C[C@@H]2CC(C)C)cc1 (stereo not given in full)	GRIN3A LBD mod 13 (no result: AHR activator, Mot1-301 SUMO, NTR1 agonist, AI-2 QS modul)
CCOC(=O)[C@H]1[C@H]2COc3ccc(Br)cc3[C@@H]2N2C(=O)CN(Cc3ccco3)C(=O)[C@@]12C	none (no result: AI-2 QS modul)
Cc1ccc(Nc2nc(Cl)nc(N(C)C#N)n2)cc1	AHR activator 54.7
Cc1ccc(NS(=O)(=O)c2ccc(NC(=O)c3cccc(NC(=O)C(C)C)c3)cc2)cc1	GRIN3A LBD mod 18
COc1cccc(/C=N/Nc2ncnc(Cl)c2N)c1O	AI-2 QS modul -82
N#CC(C#N)=Cc1cn(-c2ncc(C(F)(F)F)cc2Cl)c2ccccc12	none
O=C1C=C(c2ccccc2Oc2ccccc2)C[C@@H](c2ccc(F)cc2)C1	none (no result: GRIN3A LBD mod, AHR activator, Mot1-301 SUMO, NTR1 agonist, AI-2 QS modul)
Cn1c(N)c(C(=O)COC(=O)c2cc(S(=O)(=O)NCc3ccccc3)ccc2O)c(=O)n(C)c1=O	none (no result: AHR activator, Mot1-301 SUMO, NTR1 agonist, AI-2 QS modul)
COc1ccc(OCC(=O)N/N=C(\C)c2ccc(-n3ccnc3)cc2)cc1	AHR activator 55.1
CN(CC(=O)Nc1cccc(F)c1)C(=O)/C=C/c1cn(Cc2ccccc2)nc1-c1cccnc1	none
O=C1/C(=C\c2ccccc2)CCc2c1[nH]c1ccccc21	none
OCC[C@H]1C[C@H](O)[C@@H](O)[C@@]2(CCc3ccccc3CO2)O1	none (no result: AI-2 QS modul)
C[C@H]1CN([C@@H](C)CO)C(=O)c2cc(Br)cnc2O[C@H]1CN(C)C(=O)c1ccc2c(c1)OCO2	none (no result: GRIN3A LBD mod, AHR activator, Mot1-301 SUMO, NTR1 agonist, AI-2 QS modul)
CN(C)C(=O)c1ccc(NC(=O)c2cc(-c3ccco3)nc3ccccc23)cc1	none (no result: AHR activator)
CCN(CC)c1ccc(-c2sc(Nc3ccccc3)n[n+]2-c2ccc(F)cc2)cc1	AHR activator 63
CC(Cc1c[nH]c2ccccc12)C(=O)NCc1ccco1 (stereo not given)	none
CCOC(=O)C1=C(C)N=c2s/c(=C\c3ccncc3)c(=O)n2C1c1ccc2c(c1)OCO2 (stereo not given)	Cardio protect 55.4
CCCc1nc2ccccc2c(=O)n1/N=C/c1ccccc1O	Cardio protect 55.9
CCN(CC)S(=O)(=O)c1ccc2oc(C(=O)O)c(C)c2c1	GRIN3A LBD mod 13
Cn1c(=O)c2c(ncn2CC(=O)N/N=C/C=C/c2ccccc2[N+](=O)[O-])n(C)c1=O	AHR activator 60.8 (no result: Cardio protect)
Cc1cc2ccccn2c1C(=O)c1cccc([N+](=O)[O-])c1	none
COc1cccc(C(=O)NN2CCOCC2)c1	none
COc1ccc(NC(=O)CSc2ccccn2)cc1	none (no result: AI-2 QS modul)
c1ccc(-c2nc(-n3ccnc3)nc(-n3ccnc3)n2)cc1	Cardio protect 74
CC(C)(C)CC(=O)Nc1nnc(-c2cccs2)s1	AHR activator 49.9
O=C(CNC(=O)c1ccc(Cl)cc1Cl)OCc1cn2cc(Br)ccc2n1	none (no result: AI-2 QS modul)
CNC(=O)C[C@H]1C(=O)N(c2ccc(OC)cc2)C[C@@H]1C	none (no result: GRIN3A LBD mod, AHR activator, Mot1-301 SUMO, NTR1 agonist, AI-2 QS modul)
COC(=O)C[C@H]1C[C@H]2c3cc(NS(=O)(=O)c4ccc(OC)cc4)ccc3O[C@H]2[C@H](CO)O1	none (no result: GRIN3A LBD mod, AHR activator, Mot1-301 SUMO, NTR1 agonist, AI-2 QS modul)
Nc1c(C(=O)NC2CCCC2)c2nc3ccccc3nc2n1N	Cardio protect 62 (no result: Mot1-301 SUMO)
N#CCc1ccc(NC(=O)Nc2cccc(Cl)c2)cc1	GRIN3A LBD mod 26
Cc1ccc(S(=O)(=O)NN=Cc2ccccc2Cl)cc1	none (no result: GRIN3A LBD mod, AHR activator, Mot1-301 SUMO, NTR1 agonist, AI-2 QS modul)
CSCCC(N=C1NS(=O)(=O)c2ccccc21)C(=O)NCCc1ccccc1 (stereo not given)	none
O=C(Nc1ccc(S(=O)(=O)N2CCCC2)cc1)C1CC(=O)N(CCc2ccccc2)C1 (stereo not given)	none (no result: GRIN3A LBD mod, AHR activator, Mot1-301 SUMO, NTR1 agonist, AI-2 QS modul)
OCCN1CCN(c2ncnc3c2ncn3[C@H]2CN(Cc3cccs3)C[C@@H](CO)O2)CC1	none (no result: GRIN3A LBD mod, AHR activator, Mot1-301 SUMO, NTR1 agonist, AI-2 QS modul)
Cc1ccc(-c2c(C(=O)O)c(C(=O)O)c3n2CCC3)cc1	none
O=C(CSc1ccc2nnc(-c3ccccn3)n2n1)Nc1ccc2c(c1)OCO2	AHR activator 53.0
CC(OC(=O)CCC1CCCC1)C(=O)Nc1ccccc1[N+](=O)[O-] (stereo not given)	none
O=C(Cn1c(=S)[nH]c2ccccc2c1=O)NCCc1ccccc1	AHR activator 79.0
Nc1ccc(-c2nc3ccc(-c4nc5ccccc5o4)cc3[nH]2)cc1	GRIN3A LBD mod 18
CCN(CC)c1ccc(C(=O)OCc2cc(=O)oc3cc(O)ccc23)cc1	none
O=C(N/N=C/c1cccc([N+](=O)[O-])c1)c1cnccn1	AHR activator 54
COc1ccc2oc(C(=O)Nc3ccc(C)cn3)c(C)c2c1	AHR activator 75
CCC(CC)C(=O)N(C)c1c(C)nc2c(OCCC3CCCCC3)cccn12	none (no result: GRIN3A LBD mod, AHR activator, Mot1-301 SUMO, NTR1 agonist, AI-2 QS modul)
Cc1cccc2[nH]c3c(=O)n(CCN4CCNCC4)cnc3c12	none
COc1ccc(NC(=O)c2ccc(-c3ccc([N+](=O)[O-])cc3)o2)cc1OC	GRIN3A LBD mod 14
O=c1c2ccccc2nc(COc2ccccc2)n1/N=C/c1cc([N+](=O)[O-])ccc1O	GRIN3A LBD mod 22.0
Cc1cc(C)cc(NC(=O)C2CCCN2/C=C/C(=O)C(F)(F)F)c1 (stereo not given)	GRIN3A LBD mod 12.5
Cc1cccc(C(C)C)c1NC(=O)C(C)OC(=O)Cc1n[nH]c(=O)c2ccccc12 (stereo not given)	Cardio protect 71
Nc1nnc(-c2ccc(Cl)cc2Cl)s1	GRIN3A LBD mod 12.1
CCC(Oc1ccccc1)C(=O)NCCCN1CCOCC1 (stereo not given)	none
